Hits are enriched below; roughly 12% of the tested compounds scored in any of these assays.
HP1b chromo inh: inhibitors of HP1-beta chromodomain binding to methylated histone tails. P83916. AlphaScreen HP1-beta / biotin-H3K9me3 peptide binding. Potency, µM (highest dose often 114 µM), without a hit: top-dose activity change, negative = inhibition, usual class: inhibitors. 390,000 tested, 0.56% active. AID 540317; note: nearly all actives have a fitted effect of over 70% in size
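AlphaScreen: HP1-beta (50 nM) preformed 30 min with biotin-H3(1-18)K9me3 peptide (50 nM) in PBS pH 7.4, 0.01% Tween-20. Compound added for 30 min at RT, then streptavidin donor/nickel chelate acceptor beads (10 ug/mL) for 30 min.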
BAZ2B inh: blocks human BAZ2B. Q9UIF8. AlphaScreen BAZ2B-H3K14Ac peptide displacement. Potency, µM (highest dose often 114 µM), without a hit: top-dose activity change, negative = inhibition, hits mostly inhibitors. 360,000 tested, 4.4% active. AID 504333; note: % is set by controls: 0 for no effect and ±100 for the full control effect; nearly all actives have a fitted effect of over 60% in size
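AlphaScreen luminescence quantifies BAZ2B engagement of H3K14Ac peptide; the protein and biotinylated peptide are both at 50 nM final, buffer PBS pH 7.4 with 0.01% Tween-20, all steps at room temperature.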
L3MBTL1 block: L3MBTL1 (human) inhibition; Q9Y468; AlphaScreen L3MBTL1–H3K9me1 peptide binding; Potency, µM (titrated, usually from 57.1 µM), without a hit: at the top dose activity, negative = inhibition, actives largely listed as inhibitors; 230,000 tested, 0.66% active; AID 485360; note: % is set by controls: 0 for no effect and ±100 for the full control effect; nearly all actives have a fitted effect of over 60% in size
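AlphaScreen assay: L3MBTL1 (50 nM final) was preincubated 30 min at room temperature with biotinylated H3(1-15)K9me1 peptide (75 nM final), then 30 min with library compounds; streptavidin donor and nickel chelate acceptor beads (10 ug/mL final) added, 30 min dark.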
JMJD2A Tudor: JMJD2A Tudor domain (human) inhibition; AlphaScreen JMJD2A-Tudor / H3K4me3 peptide binding; Potency, µM (series often up to 114 µM), without a hit: at the top dose activity change, negative = inhibition, most hits filed as inhibitors; 390,000 tested, 4.4% active; AID 504339; note: % is set by controls: 0 for no effect and ±100 for the full control effect; nearly all actives have a fitted effect of over 50% in size
Sfp inh: inhibitors of Bacillus subtilis Sfp phosphopantetheinyl transferase | Q9F4F7 | Biochemical Sfp PPTase activity, qHTS | Potency, µM, for inactives: largest response in the series, negative = inhibition, most hits filed as inhibitors | 310,000 tested, 3.5% active;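 note: the enzyme is Sfp with the accession as filed and its product quenches rhodamine fluorescence; 0% = enzyme reaction without inhibitor and -100% = no enzyme wells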
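Reaction rates are the 30-min fluorescence difference (ex 525, em 598 nm) in wells containing 15 nM Sfp, 5 uM rhodamine-CoA and 12.5 uM BHQ-2-YbbR at pH 7.6 with 10 mM MgCl2.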
G9a inh: inhibitors of human histone lysine methyltransferase G9a | 350,000 tested, 8.8% active | Potency, µM (top dose mostly 102 µM), inactives show top-dose activity, negative = inhibition, actives largely listed as inhibitors | G9a H3K9 monomethylation, AlphaScreen, 2 h | Q96KQ7; note: % is set by controls: 0 for no effect and ±100 for the full control effect; nearly all actives have a fitted effect of over 75% in size
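Enzyme 20 nM + cpd, 15 min RT; add b-H3K9 pep 500 nM / SAM 20 uM; 2 h RT; anti-H3K9me1 Ab 0.5 ug/mL + SA donor / anti-rabbit acceptor beads 20 ug/mL each, 10 min; AlphaScreen read.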
Active calls of the source: *; ? = inconclusive; / = no result shown; [ ] = another dose, or the depositor's remark. Calls come from the whole dose curve; as a rule, active = well fitted curve in the direction sought with a large enough effect; inconclusive = small, poorly fitted or top-dose-only effect, or another doubt; inactive = no such curve, though single readings can be large; an effect the other way counts as inactive or inconclusive. Potency is the fitted concentration of half-maximal effect.

SMILES	HP1b chromo inh	BAZ2B inh	L3MBTL1 block	JMJD2A Tudor	Sfp inh	G9a inh
CCOc1ccc(C(=O)Nc2cc(C)ccn2)cc1	-3.5%	0.6%	/	12.6µM*	4.2%	?
CCOc1ccc(/C=C2\SC(=S)N(CCC(=O)Nc3ccc(C(=O)O)cc3)C2=O)cc1	?	22.4µM*	-3.0%	25.1µM*	6.1%	28.2µM*
O=c1nc(N2CCCC2)nc(Nc2ccccc2)[nH]1	6.2%	3.5%	9.3%	-24.7%	8.5%	-7.1%[12.7 µM]
CCc1cc[n+](/C(C(=S)Nc2cccc(C)c2)=C(/[O-])c2ccc(C)c([N+](=O)[O-])c2)cc1	?	?	-8.2%	-31.5%	-9.7%	39.8µM*
O=C(Nc1nnc(-c2ccncc2)o1)C1CCCCC1	34.2%	50.1µM*	-14.5%	20µM*	-1.8%	?
COc1cc2c(=O)n(Cc3ccco3)c(=O)n(CC(=O)c3cccc(Br)c3)c2cc1OC	29.4%	-0.4%[57.1 µM]	1.9%	11.1%	79.4µM*	39.3%[0.501 µM]
CCCCCCCC1=Cc2ccccc2C(CC(=O)c2ccccc2)N1C(=O)OC (stereo not drawn)	/	/	/	/	0.2%	/
c1ccc(Cn2c(NCc3ccncc3)nc3ccccc32)cc1	66.1%	-16.1%	0.5%	-19.4%	-14.2%	-18.2%
CCOC(=O)C1=C(C)c2ccccc2OC1(CC)C(=O)OCC (stereo not drawn)	110.6%	/	25.9%	53.4%	-5.2%	87.7%
NC(=O)c1ccccc1N/C=C1\CCCCC1=O	39.8%	?	-0.3%	-24.8%	22.1%	?
S=C(Nc1ccc2c(c1)OCCO2)Nc1ccccc1Cl	1.0%	-17.6%	/	-7.5%	17.8%	79.4µM*
O=C(NNc1ccccc1F)c1cccs1	57.8%	/	/	-10.2%	/	/
COC(=O)c1ccccc1OCCCOc1ccc(C)cc1OC	/	-37.3%	-2.9%	/	?	-3.1%[59 µM]
COc1ccc(C2C(C(=O)Nc3cc(C)on3)c3ccccc3C(=O)N2C)cc1 (stereo not drawn)	?	-29.9%	1.5%	-28.2%[57.1 µM]	21.3%	?
CCOC(=O)N/N=C/c1cc(C)n(-c2ccccc2)c1C	4.5%	-28.8%	-9.1%	-31.4%	9.0%	?
CCn1c(=O)c(C(=O)NCCCO)c(O)c2ccccc21	1.6%	/	3.8%	28.2µM*	12.3%	?
CS(=O)(=O)c1ccc(N)cc1	42.9%	7.7%	9.0%	-9.0%	13.3%	44.7µM*
COc1cccc(C2/C(=C(/O)c3cnn(-c4ccccc4)c3C)C(=O)C(=O)N2CCN(C)C)c1OC (stereo not drawn)	21.1%	?	-11.0%	-15.0%[57.1 µM]	16.4%	14.1µM*
O=C(/C=C/c1ccccc1)n1cnnc1SC/C=C/c1ccccc1	46.8%	8.6%	9.9%	19.9%	?	20µM*
CCN1/C(=C2\C(=O)N(c3ccccc3)N=C2C)C=Cc2cc(C)ccc21	21.3%	56.2µM*	5.1%	-8.4%	18.0%	?
OCC1OC(n2cnc3c(=S)nc[nH]c32)C(O)C1O (stereo not drawn)	?	/	/	20µM*	3.55µM*	15.8µM*
CCOC(=O)c1sc(NC(=O)COc2ccccc2Cl)c(C(=O)OCC)c1C	13.3%	0.2%	/	2.9%	/	13.1%[59 µM]
CC1(C)CN=c2s/c(=C\c3ccc(Cl)cc3)c(=O)n2C1	13.5%	?	0.5%	-9.6%	-8.0%	70.8µM*
O=C(CCNC(=O)c1ccc(Br)cc1)NCc1ccco1	13.2%	12.7%	-6.3%	-7.9%	/	11.0%[0.501 µM]
Cc1nc(C)c(N)c(=O)[nH]1	28.6%	-27.6%	32.1%	-9.0%[11.4 µM]	5.4%	50.1µM*
SMILES	HP1b chromo inh	BAZ2B inh	L3MBTL1 block	JMJD2A Tudor	Sfp inh	G9a inh
Cc1ccccc1N=Nc1c(O)[nH]c2ccccc12	-5.1%	/	/	?	/	/
COc1cc(NC(=O)C2CCCC2)c(OC)cc1Cl	35.7%	-28.5%	6.0%	-4.1%	12.0%	-30.7%[59 µM]
COc1cc(C(=O)Oc2c(Sc3ccccc3)c(C)nn2-c2ccccc2)cc(OC)c1OC	64.4%	-24.6%	/	-2.4%	/	3.98µM*
CCN1CCC(=NNC(=O)c2ccco2)CC1	72.1%	6.7%	/	4.6%[11.4 µM]	-18.4%	44.7µM*
CCN(CC)S(=O)(=O)c1ccc(C)c(NC(=O)CNc2cccc(S(=O)(=O)N3CCCC3)c2)c1	4.5%	6.1%	-6.0%	-33.1%	/	-8.4%
Cc1ccc(NC(=O)C(=O)NCC(c2ccc3c(c2)OCO3)N2CCN(C)CC2)c(C)c1 (stereo not drawn)	6.9%[57 µM]	-1.6%	/	-12.6%	/	-2.7%[59 µM]
Cc1ccc(C2/C(=C(/O)c3cnn(-c4ccccc4)c3C)C(=O)C(=O)N2CCN2CCOCC2)o1 (stereo not drawn)	13.7%	79.4µM*	/	?	50.1µM*	?
CCC(C)NCCOCCOc1ccccc1-c1ccccc1 (stereo not drawn)	?	50.1µM*	-1.1%	3.55µM*	-8.9%	12.6µM*
O=C(Cc1ccc([N+](=O)[O-])cc1)Nc1ccc2c(c1)OCO2	23.2%	8.8%	/	-0.7%	15.1%	10.0%
COc1ccc(-c2cc(-c3cc(OC)ccc3O)[nH]n2)cc1	?	?	/	28.2µM*	-10.5%	-6.9%[59 µM]
COc1ccc(-n2cccc2C=O)cc1	19.6%	-6.2%	3.7%	-14.7%	11.7%	-11.4%[59 µM]
O=[N+]([O-])c1ccc(CNc2ccc(F)cc2)s1	-21.2%	39.8µM*	-9.4%	?	-29.5%	44.7µM*
CCOC(=O)c1c(NC(=O)c2cc(-c3cccc(Cl)c3)on2)sc(C(C)=O)c1C	70.8µM*	1.0%	/	-11.9%	/	14.1µM*
COc1ccccc1/C=C/C(=O)NCC(=O)N/N=C(/C)c1ccc(Cl)cc1	14.9%[57 µM]	-34.2%	/	-21.4%	3.1%	20.3%
COc1ccccc1NC(=O)c1sc2nc(C)c(C(=O)Nc3ccc(C)cc3C)c(-c3ccc(C)o3)c2c1N	18.7%	3.0%	/	-21.2%	/	10.2%[59 µM]
O=C(Nc1ccc(O)c(-c2nc3ccccc3s2)c1)c1cccs1	32.4%	9.8%	26.9%	-2.1%	?	10.2%[59 µM]
CCn1c(SCC(=O)Nc2nc(-c3ccc(C)cc3)cs2)nnc1-c1ccccc1	11.8%	-7.0%	/	-23.0%	1.2%	-19.9%
CCOc1ccccc1N1CCN(CC(=O)Nc2nc(C)c(C(=O)N(C)C)s2)CC1	1.0%	-6.2%	/	14.1µM*	-5.5%	/
N#Cc1ccc(CN2CC[C@@]3(CCCN(C(=O)c4cccc(F)c4)C3)C2)cc1	/	/	/	/	-1.5%	5.0%[12.7 µM]
COc1ccc(CC(=O)Nc2ccccc2N2CCCC2)cc1	7.3%	?	/	-35.7%	-2.6%	/
CS(=O)(=O)Oc1ccc2c(c1)O/C(=C\c1cccnc1)C2=O	-16.2%	-14.5%	-3.7%	-22.4%	-13.2%	/
Nc1[nH]c(=O)nc(Nc2ccccc2)c1N=O	34.1%	/	/	35.5µM*	/	/
Cc1cc(C)n(-c2ccc3nnc(C)n3n2)n1	32.9%	-11.0%	5.8%	5.1%	27.8%	3.7%

Screening data from PubChem BioAssay.
